Here are results for 32 compounds from PubChem BioAssay.

Each structure is given as a SMILES string. Values joined by “and” are separate entries in the source; they are usually repeats but may differ in a detail not shown here. Equal entries are not always repeated.

Pro-neuregulin-1, membrane-bound isoform (Homo sapiens), sequence (Q02297 whole entry, looked up, canonical isoform): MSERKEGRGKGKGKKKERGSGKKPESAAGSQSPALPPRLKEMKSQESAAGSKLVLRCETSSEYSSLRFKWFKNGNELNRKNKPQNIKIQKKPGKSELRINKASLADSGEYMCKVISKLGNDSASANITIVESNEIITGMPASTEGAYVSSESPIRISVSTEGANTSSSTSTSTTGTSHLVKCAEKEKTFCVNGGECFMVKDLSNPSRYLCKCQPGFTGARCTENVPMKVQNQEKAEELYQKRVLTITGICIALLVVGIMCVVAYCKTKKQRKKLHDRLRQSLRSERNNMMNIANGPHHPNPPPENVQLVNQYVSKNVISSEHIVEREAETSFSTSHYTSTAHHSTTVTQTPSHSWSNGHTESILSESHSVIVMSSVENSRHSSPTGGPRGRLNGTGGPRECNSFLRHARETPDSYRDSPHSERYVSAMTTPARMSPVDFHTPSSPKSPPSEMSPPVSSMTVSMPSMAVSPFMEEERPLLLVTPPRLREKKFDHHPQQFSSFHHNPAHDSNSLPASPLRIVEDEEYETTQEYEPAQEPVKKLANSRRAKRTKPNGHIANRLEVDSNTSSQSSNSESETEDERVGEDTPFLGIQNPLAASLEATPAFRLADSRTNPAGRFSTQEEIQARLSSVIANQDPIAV

One assay has as its target Pro-neuregulin-1, membrane-bound isoform (Homo sapiens) (UniProt Q02297). As to the kind of experiment: small molecules binding neuregulin-1 protein – biochemical, small-molecule microarray, fluorescence 635/667, psychiatric disease protein project, primary screen (AID 1075).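 Also: score combines 667 nm spot fluorescence with signal to noise.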 The note with it: NRG1 binding, 635 nm fluorescence, higher = more signal.
Compound `CCCC=C(CCC)[C@@H](NP(=O)(c1ccccc1)c1ccccc1)c1ccccc1` had a composite z-score of -0.0154.
In turn, `COC(=O)[C@H]1C(=O)c2ccccc2O[C@@](C(=O)OC)(c2ccccc2)[C@@H]1c1ccccc1` displayed a composite z-score of -0.454.
Consider `C[C@@H]1Cc2c(cnc3c2CN(C)CC3)CO1`, for which the composite z-score was -0.93.
`COc1cc2c(cc1O)C(C)N(C)CC2` (centres undefined): the composite z-score was -0.0581.
On the same count and under the same terms, the value for `CN1CCc2nc(CO)c(CO)cc2C1` was 0.0016; that for `COC(=O)C1(C)C=C2C(=C(C)C(=O)C2C)CN1` (centres undefined) was 0.367.
On to `CC1N(P(=O)(c2ccccc2)c2ccccc2)CC(O)(c2ccccc2)CC12CC2` (centres undefined), for which the composite z-score was 2 and 1.82.
The compound `OCc1ccc(C2=CC(c3cccs3)N(Cc3cccc(OC(F)(F)F)c3)CC2)cc1` (centres undefined) gave a composite z-score of 0.764.
Still for that read-out and setting: the figure for `CN1CCC(c2ccc(CO)cc2)=CC1C1CC1` (centres undefined) is -0.292.
`COC(=O)[C@H]1[C@@H](O)[C@@]2(O)c3c(OC)cc(OC)cc3O[C@@]2(c2ccc(OC)cc2)[C@@H]1c1ccccc1`: the composite z-score came out at 0.167.
Take `CN1CCC(c2ccc(CO)cc2)=CC1c1cccs1` (centres undefined): the composite z-score came out at 0.0188.
The compound `COC(=O)[C@@]1(Cc2ccc(F)cc2)[C@H]2c3cc(C(=O)N(C)C)[nH]c3C[C@H]2CN1C(=O)c1ccccc1` had a composite z-score of 0.986.
As to `CCCc1cc2c(n1Cc1ccc(C)cc1)C(C)C1CN(C(=O)c3ccccc3)C(C)(C(=O)OC)C21` (centres undefined), the composite z-score was found to be 1.32.
With `COc1cc2c(cc1O)C=[N+](C)CC2`, the composite z-score is -0.835.
`CCCc1cc2c(n1Cc1ccco1)C(C)C1CN(C(=O)c3ccccc3)C(C)(C(=O)OC)C21` (centres undefined) showed a composite z-score of 1.35.
In turn, `CCCC[C@@H]1C[C@H]1[C@@H](NP(=O)(c1ccccc1)c1ccccc1)c1ccc(Cl)cc1` registered a composite z-score of 0.291.
Still for that read-out and setting: the figure for `COC(=O)[C@@]1(Cc2ccccc2)[C@H]2c3cc(C(=O)N(C)C)[nH]c3C[C@H]2CN1C(=O)c1ccccc1` is 1.03; for `CCCc1cc2c(n1Cc1cccc(Cl)c1)C(C)C1CN(C(=O)c3ccccc3)C(C)(C(=O)OC)C21` (centres undefined) it is 1.92.
The same measure, in the same setting: the value for `COC(=O)[C@H]1[C@H](c2ccccc2)C(=O)[C@]2(O)c3ccccc3O[C@@]12c1ccccc1` was 0.113.
Turning to `C[C@H]1O[C@H]2C3=C(C(=O)[C@@H]4O[C@@H]4[C@@H]3O)[C@@H]1[C@@H]1[C@@H](C)OC=C3[C@@H](O)[C@H]4O[C@H]4C(=O)[C@]312`, the composite z-score is -0.48.
`CCc1cc2c(nc1CC)CCN(CCC(C)=NOC)C2` registered a composite z-score of 0.0159.
In turn, `O=P(c1ccccc1)(c1ccccc1)N1CC2(CC2)CC(O)(c2ccccc2)C1` (centres undefined) registered a composite z-score of 0.963.
On the same count and under the same terms, the figure for `OCc1ccc(C2=CC(C3CC3)N(Cc3sc4ccccc4c3Cl)CC2)cc1` (centres undefined) is 0.503; for `C=C(CC1(C(C)NP(=O)(c2ccccc2)c2ccccc2)CC1)c1ccccc1` (centres undefined) it is 1.16; for `C=C(CC1(CNP(=O)(c2ccccc2)c2ccccc2)CC1)c1ccccc1` it is 1.69.
Take `CCOC(=O)[C@H]1CC=C2C(=O)Oc3ccccc3[C@@H]21`: the composite z-score came out at 0.833.
`CCOC(=O)[C@H]1CC=C2C(=O)Oc3ccc(Br)cc3[C@@H]21`: the composite z-score was determined as 0.994.
Same read-out and setting: the figure for `C[C@@H]1OC=C2[C@@H](O)[C@H]3O[C@H]3C(=O)[C@]23[C@H]1[C@H]1C2=C([C@@H](O)[C@H]4O[C@H]4C2=O)[C@@H]3O[C@@H]1C` is -0.854; for `COC(=O)[C@@]1(Cc2ccccc2)[C@H]2c3cc(C(=O)N(C)C)n(C)c3C[C@H]2CN1C(=O)c1ccccc1` it is 2.02; for `c1ccc(-c2cc3c(nc2-c2ccccc2)CCNC3)cc1` it is -0.0361.
As to `COC(=O)NCC=Cc1nc(CCC=CC(=O)O[C@H]2CC3CC(=O)O[C@@H](C=CCC(C)C)C[C@@H]4CC[C@H](C)[C@@H](C[C@@H](OC)C[C@H](C2)O3)O4)co1`, the composite z-score is -0.657.
The compound `CCCc1cc2c(n1CCO)C(C)C1CN(C(=O)c3ccccc3)C(C)(C(=O)OC)C21` (centres undefined) displayed a composite z-score of 1.21.

Another assay deals with Neuregulin-1 EGF-like domain. The assay can be described thus: small molecules binding NRG1 EGF domain – biochemical, small-molecule microarray, 635 nm fluorescence, primary screen (AID 1081).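 Also: binding of the protein to compounds printed on small-molecule microarray slides.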 Particulars: higher = more signal.
Consider `CCCC=C(CCC)[C@@H](NP(=O)(c1ccccc1)c1ccccc1)c1ccccc1`, for which the composite z-score was 0.318.
Consider `COC(=O)[C@H]1C(=O)c2ccccc2O[C@@](C(=O)OC)(c2ccccc2)[C@@H]1c1ccccc1`, for which the composite z-score is -1.02.
Regarding `C[C@@H]1Cc2c(cnc3c2CN(C)CC3)CO1`, the composite z-score is -0.206.
On the same count and under the same terms, the figure for `COc1cc2c(cc1O)C(C)N(C)CC2` (centres undefined) is 1.14.
`CN1CCc2nc(CO)c(CO)cc2C1` returned a composite z-score of 0.611.
`COC(=O)C1(C)C=C2C(=C(C)C(=O)C2C)CN1` (centres undefined) had a composite z-score of 1.55.
As to `CC1N(P(=O)(c2ccccc2)c2ccccc2)CC(O)(c2ccccc2)CC12CC2` (centres undefined), the composite z-score was 1.41 and 0.526.
Still for that read-out and setting: the value for `OCc1ccc(C2=CC(c3cccs3)N(Cc3cccc(OC(F)(F)F)c3)CC2)cc1` (centres undefined) was 0.536; that for `CN1CCC(c2ccc(CO)cc2)=CC1C1CC1` (centres undefined) was 0.839.
Compound `COC(=O)[C@H]1[C@@H](O)[C@@]2(O)c3c(OC)cc(OC)cc3O[C@@]2(c2ccc(OC)cc2)[C@@H]1c1ccccc1` gave a composite z-score of 0.357.
Consider `CN1CCC(c2ccc(CO)cc2)=CC1c1cccs1` (centres undefined), for which the composite z-score came to 1.04.
As for `COC(=O)[C@@]1(Cc2ccc(F)cc2)[C@H]2c3cc(C(=O)N(C)C)[nH]c3C[C@H]2CN1C(=O)c1ccccc1`, the composite z-score came to 1.06.
Turning to `CCCc1cc2c(n1Cc1ccc(C)cc1)C(C)C1CN(C(=O)c3ccccc3)C(C)(C(=O)OC)C21` (centres undefined), the composite z-score worked out at 1.08.
In the case of `COc1cc2c(cc1O)C=[N+](C)CC2`, the composite z-score is -0.286.
The compound `CCCc1cc2c(n1Cc1ccco1)C(C)C1CN(C(=O)c3ccccc3)C(C)(C(=O)OC)C21` (centres undefined) gave a composite z-score of 1.09.
`CCCC[C@@H]1C[C@H]1[C@@H](NP(=O)(c1ccccc1)c1ccccc1)c1ccc(Cl)cc1` yielded a composite z-score of 0.142.
In turn, `COC(=O)[C@@]1(Cc2ccccc2)[C@H]2c3cc(C(=O)N(C)C)[nH]c3C[C@H]2CN1C(=O)c1ccccc1` returned a composite z-score of 0.954.
Still for that read-out and setting: the figure for `CCCc1cc2c(n1Cc1cccc(Cl)c1)C(C)C1CN(C(=O)c3ccccc3)C(C)(C(=O)OC)C21` (centres undefined) is 1.11.
The same measure, in the same setting: the value for `COC(=O)[C@H]1[C@H](c2ccccc2)C(=O)[C@]2(O)c3ccccc3O[C@@]12c1ccccc1` was 0.348.
On to `C[C@H]1O[C@H]2C3=C(C(=O)[C@@H]4O[C@@H]4[C@@H]3O)[C@@H]1[C@@H]1[C@@H](C)OC=C3[C@@H](O)[C@H]4O[C@H]4C(=O)[C@]312`, for which the composite z-score was -0.894.
Turning to `CCc1cc2c(nc1CC)CCN(CCC(C)=NOC)C2`, the composite z-score was 0.763.
Take `O=P(c1ccccc1)(c1ccccc1)N1CC2(CC2)CC(O)(c2ccccc2)C1` (centres undefined): the composite z-score was determined as 1.33.
For the compound `OCc1ccc(C2=CC(C3CC3)N(Cc3sc4ccccc4c3Cl)CC2)cc1` (centres undefined), the composite z-score was determined as 1.14.
Still for that read-out and setting: the value for `C=C(CC1(C(C)NP(=O)(c2ccccc2)c2ccccc2)CC1)c1ccccc1` (centres undefined) was 0.714; that for `C=C(CC1(CNP(=O)(c2ccccc2)c2ccccc2)CC1)c1ccccc1` was 0.525.
Still for that read-out and setting: the figure for `CCOC(=O)[C@H]1CC=C2C(=O)Oc3ccccc3[C@@H]21` is -0.169.
The compound `CCOC(=O)[C@H]1CC=C2C(=O)Oc3ccc(Br)cc3[C@@H]21` came in with a composite z-score of 0.727.
`C[C@@H]1OC=C2[C@@H](O)[C@H]3O[C@H]3C(=O)[C@]23[C@H]1[C@H]1C2=C([C@@H](O)[C@H]4O[C@H]4C2=O)[C@@H]3O[C@@H]1C`: the composite z-score was -0.372.
Compound `COC(=O)[C@@]1(Cc2ccccc2)[C@H]2c3cc(C(=O)N(C)C)n(C)c3C[C@H]2CN1C(=O)c1ccccc1` returned a composite z-score of 1.14.
The compound `c1ccc(-c2cc3c(nc2-c2ccccc2)CCNC3)cc1` gave a composite z-score of -0.969.
Regarding `COC(=O)NCC=Cc1nc(CCC=CC(=O)O[C@H]2CC3CC(=O)O[C@@H](C=CCC(C)C)C[C@@H]4CC[C@H](C)[C@@H](C[C@@H](OC)C[C@H](C2)O3)O4)co1`, the composite z-score was -0.905.
`CCCc1cc2c(n1CCO)C(C)C1CN(C(=O)c3ccccc3)C(C)(C(=O)OC)C21` (centres undefined) gave a composite z-score of 1.14.
